In ChEMBL document CHEMBL2218924, “A broad activity screen in support of a chemogenomic map for kinase signalling research and drug discovery” (Biochem J, 2013):

What follows are compounds tested against Tyrosine-protein kinase Fes/Fps (Homo sapiens) (UniProt P07332). Details: at 10 µM.
Sequence of Tyrosine-protein kinase Fes/Fps (Homo sapiens) (P07332 whole entry): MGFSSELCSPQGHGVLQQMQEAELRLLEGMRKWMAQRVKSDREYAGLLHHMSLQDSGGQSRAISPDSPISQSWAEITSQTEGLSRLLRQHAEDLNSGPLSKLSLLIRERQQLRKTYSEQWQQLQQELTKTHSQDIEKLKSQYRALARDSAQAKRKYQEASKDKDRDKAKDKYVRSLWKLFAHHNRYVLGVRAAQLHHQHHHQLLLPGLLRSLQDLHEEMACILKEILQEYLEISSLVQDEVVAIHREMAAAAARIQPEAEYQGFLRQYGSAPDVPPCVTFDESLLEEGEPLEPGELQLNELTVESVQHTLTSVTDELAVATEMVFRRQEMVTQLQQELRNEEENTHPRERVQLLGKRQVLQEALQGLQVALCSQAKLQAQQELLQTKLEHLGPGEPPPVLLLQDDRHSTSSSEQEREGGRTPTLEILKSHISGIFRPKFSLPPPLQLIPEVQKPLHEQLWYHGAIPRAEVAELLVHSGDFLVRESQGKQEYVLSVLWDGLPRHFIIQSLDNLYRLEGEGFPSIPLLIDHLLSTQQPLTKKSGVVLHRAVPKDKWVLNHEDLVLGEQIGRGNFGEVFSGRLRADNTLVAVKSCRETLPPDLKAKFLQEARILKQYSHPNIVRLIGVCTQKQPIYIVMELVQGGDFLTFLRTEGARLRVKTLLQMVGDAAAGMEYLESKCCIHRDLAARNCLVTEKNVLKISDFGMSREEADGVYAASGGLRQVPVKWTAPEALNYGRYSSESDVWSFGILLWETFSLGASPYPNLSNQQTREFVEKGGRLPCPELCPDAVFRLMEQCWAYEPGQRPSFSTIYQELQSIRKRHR

Structure (SMILES)	residual activity
CC(=O)O/N=C1\C(=C2\C(=O)Nc3cc(Br)ccc32)Nc2ccccc21	97%
Oc1n[nH]c2nnc(-c3c(-c4ccccc4)nn4ccccc34)cc12	108%
Cn1cnc2cc3c(Nc4cccc(Br)c4)ncnc3cc21	83%
O=C(O)c1ccc2c3c1cccc3c(=O)n1c3ccccc3nc21	71%
Nc1nc(Nc2ccc(S(N)(=O)=O)cc2)nn1C(=S)Nc1c(F)cccc1F	1%
CCC(=O)Nc1ccc2ncnc(Nc3cccc(Br)c3)c2c1	78%
CO[C@H]1C[C@@H]2CC[C@@H](C)[C@@](O)(O2)C(=O)C(=O)N2CCCC[C@H]2C(=O)O[C@H]([C@H](C)C[C@@H]2CC[C@@H](O)[C@H](OC)C2)CC(=O)[C@H](C)/C=C(\C)[C@@H](O)[C@@H](OC)C(=O)[C@H](C)C[C@H](C)/C=C/C=C/C=C/1C	84%
O=C1NC(=O)/C(=C/c2ccc3c(c2)OC(F)(F)O3)S1	90%
O=C1Nc2ccccc2/C1=C1/Nc2ccccc2/C1=N\OCCC(O)CO (stereo not given)	48%
O=c1c2ccccc2[nH]c(=S)n1CCN1CCC(=C(c2ccc(F)cc2)c2ccc(F)cc2)CC1	93%
CC(C)n1cnc2c(NCc3ccccc3)nc(NCCCO)nc21	51%
Cc1nc2cc3nc(-c4cccs4)cnc3cc2n1C	88%
COc1cc2ncnc(Nc3ccc(O)c(Br)c3)c2cc1OC	65%
CCOc1cc2ncnc(Nc3cccc(Br)c3)c2cc1OCC	80%
Cn1cc(/C=C2\C(=O)Nc3ccc(S(N)(=O)=O)cc32)c2ccccc21	15%
COc1ccc(CNc2nc(N(CCO)CCO)nc3c2ncn3C(C)C)cc1	23%
O=c1cc(-c2cccc3c2Sc2ccccc2S3)oc(N2CCOCC2)c1	96%
O=C(Nc1cccc(Nc2nccc(Nc3cccc(C(F)(F)F)c3)n2)c1)C1CC1	68%

Structure (SMILES)	residual activity
CCN(CC)CCCCN1c2ccccc2Oc2ccc(Cl)cc21	88%
Nc1cccc(-c2cc3c(Oc4cccc(O)c4)ncnc3[nH]2)c1	1%
COc1ccc(OC)c2c(=S)c3ccccc3[nH]c12	103%
COc1cccc(-c2cc(=O)c3ccccc3o2)c1N	107%
CNc1cc2c(Nc3cccc(Br)c3)ncnc2cn1	92%
CC(C)n1cnc2/c(=N/c3cccc(Cl)c3)nc(NCCO)[nH]c21	12%
CN(C)c1ccc(/C=C2\C(=O)Nc3ccccc32)cc1	79%
N#C/C(=C(\N)Sc1ccc(N)cc1)c1ccccc1C(F)(F)F	100%
O=C1Nc2cc(Br)ccc2/C1=C1/Nc2ccccc2/C1=N\O	100%
Ic1cccc(CSc2nnc(-c3ccncc3)o2)c1	92%
O=C1NC(=O)c2cc(Nc3ccc(F)cc3)c(Nc3ccc(F)cc3)cc21	69%
O=C1c2ccccc2-[n+]2ccc3c([nH]c4ccccc43)c21	88%
COc1ccc(S(=O)(=O)N(CCO)c2ccccc2CN(C)C/C=C/c2ccc(Cl)cc2)cc1	89%
O=C1NC(=O)/C(=C\c2ccc3nccnc3c2)S1	85%
Oc1ccc(Nc2nc(-c3ccc(Cl)cc3)cs2)cc1	95%
O=C1NC(=O)c2c1c1c3ccccc3[nH]c1c1[nH]c3cc(Br)ccc3c21	96%
Oc1c2ccccc2c2c3c(cccc13)N=N2	6%

What follows are compounds tested against Tyrosine-protein kinase Fgr (Homo sapiens) (UniProt P09769). Details: at 1 µM.
Sequence of Tyrosine-protein kinase Fgr (Homo sapiens) (P09769 2-529 limits assumed): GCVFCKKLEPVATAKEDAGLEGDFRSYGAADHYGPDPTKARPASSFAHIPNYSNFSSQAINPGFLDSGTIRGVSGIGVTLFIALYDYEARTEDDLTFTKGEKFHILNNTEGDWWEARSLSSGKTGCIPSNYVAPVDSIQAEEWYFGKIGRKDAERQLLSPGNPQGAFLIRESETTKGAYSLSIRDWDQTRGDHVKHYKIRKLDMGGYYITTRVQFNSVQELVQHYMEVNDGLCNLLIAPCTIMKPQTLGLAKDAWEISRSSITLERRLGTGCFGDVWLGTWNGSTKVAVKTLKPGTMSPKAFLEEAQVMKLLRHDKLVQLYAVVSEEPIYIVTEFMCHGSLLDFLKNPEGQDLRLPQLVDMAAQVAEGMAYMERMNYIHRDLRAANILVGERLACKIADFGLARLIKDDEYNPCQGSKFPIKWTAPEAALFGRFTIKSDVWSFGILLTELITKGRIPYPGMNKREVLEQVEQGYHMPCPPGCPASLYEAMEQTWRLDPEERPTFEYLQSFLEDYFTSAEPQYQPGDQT

Structure (SMILES)	residual activity
CC(=O)O/N=C1\C(=C2\C(=O)Nc3cc(Br)ccc32)Nc2ccccc21	10%
Oc1n[nH]c2nnc(-c3c(-c4ccccc4)nn4ccccc34)cc12	89%
Cn1cnc2cc3c(Nc4cccc(Br)c4)ncnc3cc21	63%
O=C(O)c1ccc2c3c1cccc3c(=O)n1c3ccccc3nc21	97%
Nc1nc(Nc2ccc(S(N)(=O)=O)cc2)nn1C(=S)Nc1c(F)cccc1F	9%
CCC(=O)Nc1ccc2ncnc(Nc3cccc(Br)c3)c2c1	102%
CO[C@H]1C[C@@H]2CC[C@@H](C)[C@@](O)(O2)C(=O)C(=O)N2CCCC[C@H]2C(=O)O[C@H]([C@H](C)C[C@@H]2CC[C@@H](O)[C@H](OC)C2)CC(=O)[C@H](C)/C=C(\C)[C@@H](O)[C@@H](OC)C(=O)[C@H](C)C[C@H](C)/C=C/C=C/C=C/1C	98%
O=C1NC(=O)/C(=C/c2ccc3c(c2)OC(F)(F)O3)S1	105%
O=C1Nc2ccccc2/C1=C1/Nc2ccccc2/C1=N\OCCC(O)CO (stereo not given)	3%
O=c1c2ccccc2[nH]c(=S)n1CCN1CCC(=C(c2ccc(F)cc2)c2ccc(F)cc2)CC1	110%
CC(C)n1cnc2c(NCc3ccccc3)nc(NCCCO)nc21	103%
Cc1nc2cc3nc(-c4cccs4)cnc3cc2n1C	109%
COc1cc2ncnc(Nc3ccc(O)c(Br)c3)c2cc1OC	39%
CCOc1cc2ncnc(Nc3cccc(Br)c3)c2cc1OCC	54%
Cn1cc(/C=C2\C(=O)Nc3ccc(S(N)(=O)=O)cc32)c2ccccc21	9%
COc1ccc(CNc2nc(N(CCO)CCO)nc3c2ncn3C(C)C)cc1	77%
O=c1cc(-c2cccc3c2Sc2ccccc2S3)oc(N2CCOCC2)c1	99%
O=C(Nc1cccc(Nc2nccc(Nc3cccc(C(F)(F)F)c3)n2)c1)C1CC1	59%

Structure (SMILES)	residual activity
CCN(CC)CCCCN1c2ccccc2Oc2ccc(Cl)cc21	111%
Nc1cccc(-c2cc3c(Oc4cccc(O)c4)ncnc3[nH]2)c1	0%
COc1ccc(OC)c2c(=S)c3ccccc3[nH]c12	94%
COc1cccc(-c2cc(=O)c3ccccc3o2)c1N	97%
CNc1cc2c(Nc3cccc(Br)c3)ncnc2cn1	73%
CC(C)n1cnc2/c(=N/c3cccc(Cl)c3)nc(NCCO)[nH]c21	48%
CN(C)c1ccc(/C=C2\C(=O)Nc3ccccc32)cc1	90%
N#C/C(=C(\N)Sc1ccc(N)cc1)c1ccccc1C(F)(F)F	88%
O=C1Nc2cc(Br)ccc2/C1=C1/Nc2ccccc2/C1=N\O	1%
Ic1cccc(CSc2nnc(-c3ccncc3)o2)c1	80%
O=C1NC(=O)c2cc(Nc3ccc(F)cc3)c(Nc3ccc(F)cc3)cc21	89%
O=C1c2ccccc2-[n+]2ccc3c([nH]c4ccccc43)c21	92%
COc1ccc(S(=O)(=O)N(CCO)c2ccccc2CN(C)C/C=C/c2ccc(Cl)cc2)cc1	95%
O=C1NC(=O)/C(=C\c2ccc3nccnc3c2)S1	107%
Oc1ccc(Nc2nc(-c3ccc(Cl)cc3)cs2)cc1	96%
O=C1NC(=O)c2c1c1c3ccccc3[nH]c1c1[nH]c3cc(Br)ccc3c21	100%
Oc1c2ccccc2c2c3c(cccc13)N=N2	75%
